From PubChem BioAssay AID2733 (National Center for Advancing Translational Sciences (NCATS), 2010) come the findings set out here.

Structures are written as SMILES. Records with an inconclusive call do not appear. Calls of active or inactive are those of the source. The call rests on the fitted dose curve; in most records, active means well fitted inhibition curve with a large enough effect; inconclusive means small, poorly fitted or top-dose-only effect; inactive means flat fitted curve, though single readings scatter.

This assay is described as follows: High Content Assay for Compounds that inhibit the Assembly of the Perinucleolar Compartment: PC3M Cytotoxicity. The settings on record: PC3M cells, ATPLite luminescence viability, 24 h; series mostly up to 46.1 µM; activity change, negative = cytotoxicity: at the top concentration. An excerpt:
High Content Assay for Compounds that inhibit the Assembly of the Perinucleolar Compartment
NIH Chemical Genomics Center [NCGC]
NIH Molecular Libraries Probe Centers Network [MLPCN]
Assay Submitter (PI): Sui Huang, Northwestern University, Feinberg School of Medicine, Cell and Molecular Biology, Chicago, Illinois.
The perinucleolar compartment (PNC) is a non-membrane-bound nuclear subdomain that is associated with but structurally distinct from the nucleolus. The PNC is a heritable trait, in which the number of PNCs per cell in daughter cells often mimics that of their mother cells. The PNC is heterogeneous in shape, is stable through interphase, disassembles during mitosis, and reassembles in early G1. The PNC is concentrated with newly synthesized RNA polymerase III (pol III) RNAs (MRP RNA, RNAse P H1 RNA, hY RNAs[hY1, 2, 5], Alu RNA, and SRP [7SL] RNA) and RNA binding proteins (nucleolin, PTB, CUG-BP, KSRP, Raver1, Raver2, and Rod).
Extensive in vitro studies have shown that the PNC is unique to tumor cells and preferentially forms in tumor cells derived from solid tissues. Examination of cancer cell lines from various origins and malignant capacities has shown that PNC prevalence correlates with the malignancy of tumors and has the potential to be developed as a pan-cancer prognostic marker.
Although the PNC is associated with a DNA locus and a handful of components have been identified, much remains to be investigated regarding the structure and function of the PNC and its mechanistic link to cancer. We have previously shown that PNC prevalence reduction is a valid strategy to identify compounds that can be used to study the structure and function of the PNC. It is necessary, however, to create a screening platform that is able to test a large number of compounds in an automated fashion. Here we report the development and robustness of an automated whole-cell phenotypic image-based screening assay that is capable of identifying such compounds.
We conducted a followup assay to measure the effect of the lead candidates on cell health by measuring ATP levels (ATPLite). The highly metastatic PC3M-GFP reporter cell line was used in this study.
1. Cells at a density of 75-90% confluency in T175 flasks were harvested using 7 ml TrypLE Express cell dissociation reagent. After dissociation (5 minutes room temperature incubation) 10 ml of complete media was added to the TrypLE/cell suspension. The liquid was transferred to a 50 ml Conical tube and cells were pelleted at 1000 RPM for 5 min. Supernatant was removed and cells were resuspended to a final density of 150-200 cells/ul in complete media.
2. Cells were plated in 5 ul volume (2000 cells/well) into 1536 well White solid bottom plates and allowed to recover and adhere at 37 C in a humidified 5% CO2 incubator for 4 hours.
3. After 4 hour incubation, compound libraries (23 nl of 12.5 uM in columns 5-48) were transferred to the plates in duplicate using a 1536 well pintool. Camptothecin positive control (59 uM final) was added to column 2 and 1:3 dilutions of camptothecin was added to column 3. DMSO negative controls were present in columns 1 and 4.
4. After a 24 hour incubation in the 37 C incubator, all wells were treated with 3 ul of ATPLite reagent using a multidrop combi dispenser (ThermoFisher). Bubbles that formed during dispensing were removed by spinning the plates for 1 minutre at 1500 RPM on a table top centrifuge.
5. Luminescencent signal was detected on a Viewlux CCD based imager (PerkinElmer) with a clear filter and a 30 second integration time.
The PC3M cell line stably expressing the PTB-GFP was provided by Sui Huang of Northwestern University. The media and cell culture reagents were purchased from Invitrogen (Carlsbad, CA), ATPLite came from PerkinElmer.
A general note: ATP-based viability assays read luminescence as a measure of living cells.
With `CC(=O)N(C)C1=C(N2CCOCC2)C(=O)c2ccccc2C1=O`, the Potency is 15.8 µM (active).

Turning to `CC12CCC(C(=O)NC(c3ccccc3)c3ccccc3)(OC1=O)C2(C)C` (stereo not given), the “activity change, negative = cytotoxicity” value is -16.5% (inactive).

Consider `COc1cccc(CNc2cccc3cccnc23)c1O`, for which the “activity change, negative = cytotoxicity” value was -0.123% (inactive).

Turning to `O=C1C(=Cc2cccs2)C(=O)c2ccccc21`, the “activity change, negative = cytotoxicity” value was -11.4% (inactive).

Take `Cc1ccc(NC(=S)NCCc2ccc(S(N)(=O)=O)cc2)cc1C`: the “activity change, negative = cytotoxicity” value was 14.6% (inactive).

On to `C=CCNC(=S)N/N=C(\C)c1ccccn1`, for which the Potency was 6.31 µM (active).

For `Cc1cc(SC(C)C(=O)Nc2ncc(Cl)cc2Cl)nc2ccccc12` (stereo not given), the Potency was 11.2 µM (active).

In the case of `COc1ccc(-c2nc(NC(=O)c3n[nH]c(=O)c4ccccc34)sc2C)cc1`, the Potency was 7.08 µM (active).

Take `Cc1cc[n+](C2=C([O-])c3ccccc3C(=O)/C2=N\S(=O)(=O)c2cccs2)cc1C`: the Potency is 25.1 µM (active).

On to `CCCCN(C(=O)Nc1ccc(Cl)cc1)C1CCN(C(C)=O)CC1`, for which the “activity change, negative = cytotoxicity” value is -17.1% (inactive).

Take `Cc1ccc(Cl)cc1N(CC(=O)N1CCCCCC1)S(C)(=O)=O`: the “activity change, negative = cytotoxicity” value is -19% (inactive).

For the molecule `COc1ccc(-c2csc(NC(=O)c3ccc(OCC(=O)N4CCOCC4)c(OC)c3)n2)cc1`, the “activity change, negative = cytotoxicity” value is -19.6% (inactive).

For `COc1ccc(CN2CCC(C(=O)NCCc3ccc(OC)c(OC)c3)CC2)c(OC)c1`, the “activity change, negative = cytotoxicity” value was -5.79% (inactive).

For the molecule `O=C(N/N=C/c1ccccc1O)c1cccc(C(F)(F)F)c1`, the Potency is 10 µM (active).

`CN(C)c1ccc(N=Nc2ccccc2C(=O)OCC(=O)NC2CCCC2)cc1`: the “activity change, negative = cytotoxicity” value is -11.2% (inactive).

`O=c1[nH]cnc2c1C(c1ccccc1[N+](=O)[O-])c1c(nc[nH]c1=O)O2`: the “activity change, negative = cytotoxicity” value was 7.92% (inactive).

Consider `Nc1ccc2c(c1)C(=O)C(=O)c1ccccc1-2`, for which the Potency was 22.4 µM (active).

For the molecule `CN1c2ccccc2C(C)(C)C12CC(c1ccc(Cl)c(S(=O)(=O)N3CCCC3)c1)=NO2` (stereo not given), the Potency was 3.98 µM (active).

Consider `CCCNC1=C(N(C(C)=O)c2cccc(F)c2)C(=O)c2ccccc2C1=O`, for which the Potency is 11.2 µM (active).

Turning to `COc1cc(/C=N/NC(=O)c2ccc(CSc3nc4ccccc4[nH]3)cc2)cc(OC)c1OC`, the “activity change, negative = cytotoxicity” value was -25% (inactive).

As for `COc1ccc2nc3sc(C(=O)NCCCN4CCc5ccccc5C4)cc3cc2c1`, the Potency is 31.6 µM (active).

Take `CCOC(=O)CSc1nc2c(sc3ccc([N+](=O)[O-])cc32)c(=O)n1Cc1ccco1`: the “activity change, negative = cytotoxicity” value was 8.39% (inactive).

Consider `Cc1c(C#N)c(N)nc2c3c(sc12)NC(=O)CC3c1ccc(F)cc1` (stereo not given), for which the “activity change, negative = cytotoxicity” value is -15.1% (inactive).

Consider `CC(=O)c1ccc(-n2c(SCC(=O)c3c[nH]c4ccccc34)nc3ccccc3c2=O)cc1`, for which the “activity change, negative = cytotoxicity” value is -0.271% (inactive).

`O=C(N/N=C/c1c(O)ccc2ccccc12)c1cccc(C(F)(F)F)c1`: the Potency was 8.91 µM (active).

For the molecule `N=c1c2c(-c3ccccc3)c(-c3ccccc3)n(Cc3ccccc3)c2ncn1CCCO`, the “activity change, negative = cytotoxicity” value was -10.9% (inactive).

With `O=C(N/N=C\c1ccc([N+](=O)[O-])s1)c1cncc(Br)c1`, the Potency was 25.1 µM (active).

Consider `CCN(CC)c1ccc(N=Cc2ccccc2[N+](=O)[O-])cc1`, for which the “activity change, negative = cytotoxicity” value was 11.6% (inactive).

On to `COc1ccc(-c2cc(C#N)nc(N3CCN(C)CC3)n2)cc1`, for which the “activity change, negative = cytotoxicity” value is -4.37% (inactive).

Take `CCOC(=O)NC1(Nc2ccc(C)cc2)Oc2ccccc2O1`: the “activity change, negative = cytotoxicity” value was -5.34% (inactive).

As to `O=C(Nc1ccc(NC(=O)C2CC2)cn1)c1ccccc1Cl`, the Potency is 28.2 µM (active).

With `COC(=O)C1=C(C)N(c2ccc(Br)cc2)C(=O)/C1=C\c1ccco1`, the “activity change, negative = cytotoxicity” value was -9.56% (inactive).

On to `CCc1ccc(S(=O)(=O)/N=C2/C=C(Sc3ncn[nH]3)C(=O)c3ccccc32)cc1`, for which the Potency was 35.5 µM (active).

Take `O=C(COC(=O)Cc1ccsc1)NCC1CCCCC1`: the “activity change, negative = cytotoxicity” value was 1.89% (inactive).

Regarding `CNC1=C(N(C(C)=O)c2ccc(Br)cc2)C(=O)c2ccccc2C1=O`, the Potency was 8.91 µM (active).

`CCN=c1scc(-c2ccccc2)n1/N=C/c1ccccn1`: the Potency is 10 µM (active).

For `Cc1ccc(-n2cc(-c3ccccc3)c3c(NN4CCOCC4)ncnc32)cc1`, the “activity change, negative = cytotoxicity” value is -0.717% (inactive).

On to `CCOC(=O)Cn1c(-c2nonc2NC(=O)c2ccccc2F)nc2ccccc21`, for which the Potency is 4.47 µM (active).

For the molecule `Cc1cc(C(=O)Cn2nnc3ccccc3c2=O)c(C)n1-c1ccccc1F`, the Potency is 7.94 µM (active).

In the case of `O=C1C(Nc2ccccc2)=C/C(=N/S(=O)(=O)c2cccs2)c2ccccc21`, the Potency was 15.8 µM (active).
